15 compounds from PubChem BioAssay AID1159537 (DiRusso Lab, Biochemistry Department, University of Nebraska, 2015) can be followed below.

The campaign covered roughly 44,000 compounds. About 370 (0.84%) were called active. The sample holds actives, similar compounds and a random draw of the others, so the mix is not that of the screen. No rule for the calls is given here.

A short description of the assay: inducers of TAG accumulation in Chlamydomonas, primary screen, qHTS, Chlamydomonas reinhardtii (AID 1159537).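 Also: hits raise Nile Red signal meaning more stored TAG.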 The following applies: Nile Red fluorescence, 72 h. (In general: In qHTS, concentration-response curves come from the screen itself.)
As to `CN1CCCN(CC2=CC[C@H]3C[C@@H]2C3(C)C)CC1`, the outcome is “active [screened at 10 µM (by protocol)]”. In the case of `CCC1(c2ccccc2)C(=O)NC(=O)N(C)C1=O` (stereo not given), the call was inactive. With `CCN(CC)CC#CCOc1ccccc1`, the outcome is “active [screened at 10 µM (by protocol)]”. As for `COc1ccccc1N1CCN(Cc2cccc([N+](=O)[O-])c2)CC1`, the call was inactive. For `Cc1cccc(OCC(=O)N2CCN(Cc3ccccc3)CC2)c1C`, the outcome was “inactive [screened at 10 µM (by protocol)]”. Under `CCN(CC)CCNc1ccc([N+](=O)[O-])c2cccnc12` stands “inactive [screened at 10 µM (by protocol)]”. With `Cc1ccc(C)c(N2CCN(Cc3ccc([N+](=O)[O-])cc3)CC2)c1`, the compound was called active.

As for `Nc1ccc(-c2ccc(N)c(N)c2)cc1N`, the outcome is “inactive [screened at 10 µM (by protocol)]”. With `N#CC(/C=C/c1ccccc1)N1CCOCC1` (stereo not given), the compound was called inactive. Regarding `O=c1cccc2n1CC1CC2CN(c2nc(N3CCOCC3)nc(N3CCOCC3)n2)C1` (stereo not given), the outcome was inactive. On to `O=[N+]([O-])c1ccc(CN2CCN(c3cccc(Cl)c3)CC2)cc1`, for which the compound was called inactive.

`CCN1CCN(CC2=CC[C@H]3C[C@@H]2C3(C)C)CC1`: the outcome was “inactive [screened at 10 µM (by protocol)]”. As for `Fc1cccc(Cl)c1CN1CCN(c2ccccc2)CC1`, the compound was classed as inactive. To `CN1CCN(Cc2cc(Br)cs2)CC1` belongs “inactive [screened at 10 µM (by protocol)]”; to `O=C(Nc1cccc(OC(=O)N2CCCCC2)c1)N1CCOCC1`, “inactive”.
